SMILES strings stand for the structures. Where “and” joins values, the source holds several entries; their conditions need not be identical. Identical values can stand only once. Inconclusive results are not listed. A structure can be active in one record and inactive in another. Calls of active or inactive are those of the source. The calls were made as follows, unless noted: active = hit-call score of the fitted dose curve at least 0.9, where 1 is the maximum; inconclusive = response in the unintended direction; inactive = score below 0.9. Where a SMILES comes first, the peptide text is derived from it. [ ]: non-standard residue; d: D form. pGlu = O=C1CC[C@@H](C(=O)O)N1

The values that follow come from PubChem BioAssay (EPA / NIEHS).

Assay [1] addresses Cellular tumor antigen p53 (Homo sapiens) (UniProt P04637). The assay is described as follows: TOX21_p53_BLA_p2_ratio: Tox21 HCT-116 p53 Agonism Beta-lactamase Assay, Ratio, Phase 2 (AID 2283592). The procedure, abridged:
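HCT116 p53-bla; 4000 cells/well; 5 h pre-incubation; cpd in DMSO, 217-fold dilution; 16 h 37C/5% CO2; CCF4-AM 2 h RT; Ex 405, Em 460/530 ratio; DMSO = baseline; positive fitting direction.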

Assay [2] in a line: TOX21_p53_BLA_p3_viability: Viability Assessment in the Tox21 HCT-116 p53 Agonism Beta-lactamase Assay, Phase 3 (AID 2283593).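 Also: cells exposed to compound for 16 h before reading.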 The procedure, abridged: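 HCT116 cells, 4000/well, dosed 5 h after plating by pin transfer (217-fold dilution from DMSO stock) and incubated 16 h at 37C, 5% CO2. Viability read as ATP luminescence with CellTiter-Glo after 30 min at room temperature.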

For assay [3], the target named is Cellular tumor antigen p53 (Homo sapiens) (UniProt P04637). The assay can be described thus: TOX21_p53_BLA_p3_ratio: Tox21 HCT-116 p53 Agonism Beta-lactamase Assay, Ratio, Phase 3 (AID 2283596). The gist of the method:
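HCT116 p53-bla cells (4000/well) given compound in DMSO (217-fold dilution) after 5 h, incubated 16 h at 37C. CCF4-AM substrate 2 h at room temperature; 460/530 nm emission ratio, gain fitted against DMSO.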

Assay [4] can be described thus: TOX21_p53_BLA_p4_viability: Viability Assessment in the Tox21 HCT-116 p53 Agonism Beta-lactamase Assay, Phase 4 (AID 2283597).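 Also: hits lower the luminescence signal meaning cytotoxicity.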 The gist of the method: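 Cells plated, 5 h pre-incubation; DMSO compounds pinned (217-fold dilution); 16 h, 37C/5% CO2; CCF4-AM 2 h RT; CellTiter-Glo 30 min RT; luminescence read.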
In assay [5] the target is Cellular tumor antigen p53 (Homo sapiens) (UniProt P04637). The assay is described as follows: TOX21_p53_BLA_p5_ratio: Tox21 HCT-116 p53 Agonism Beta-lactamase Assay, Ratio, Phase 5 (AID 2283599). The procedure, abridged: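 HCT-116 p53-bla cells (4000/well) plated 5 h, dosed with compound (217-fold DMSO dilution) for 16 h at 37 C; CCF4-AM substrate 2 h at room temperature. Activity is the 460/530 nm emission ratio (405 nm excitation), fitted in gain-of-signal direction versus DMSO.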

Assay [6] is described as follows: TOX21_p53_BLA_p5_viability: Viability Assessment in the Tox21 HCT-116 p53 Agonism Beta-lactamase Assay, Phase 5 (AID 2283600). The gist of the method:
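4000 cells/well; 5 h pre-incubation; DMSO compounds pin-transferred, 217-fold dilution; 16 h, 37C/5% CO2; CCF4-AM 2 h RT; CellTiter-Glo 30 min RT; luminescence.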

Assay [7] is described as follows: CCTE_Shafer_MEA_dev_firing_rate_mean: CCTE's Neural Network Formation Assay for Mean Firing Rate, Shafer Lab (AID 2284031; active = hit-call score of the fitted dose curve at least 0.9, where 1 is the maximum; inactive = score below 0.9;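 also: curve fitted for loss of firing so AC50 reflects decreased mean firing rate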). The procedure, abridged: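 Primary rat cortical neurons on 48-well MEA plates, exposed from plating day 0 with dosing renewed on DIV 5 and 9. Mean well firing rate over active electrodes, recorded days 5, 7, 9, 12, summarised as trapezoidal AUC.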

The nature of assay [8]: CCTE_Shafer_MEA_dev_per_burst_spike_percent: CCTE's Neural Network Formation Assay for Percent of Spikes in a Burst, Shafer Lab (AID 2284032; active = hit-call score of the fitted dose curve at least 0.9, where 1 is the maximum; inactive = score below 0.9;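 also: fitted as a decrease in burst spike percentage below DMSO baseline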). The gist of the method:
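Rat primary cortical neurons on 16-electrode MEA wells, dosed from plating day 0 for 12 days with renewal on DIV 5 and 9; spikes-in-bursts percentage averaged over bursting electrodes, collapsed as AUC across days 5, 7, 9, 12; loss direction versus DMSO.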

Assay [9] can be described thus: CCTE_Shafer_MEA_dev_active_electrodes_number: CCTE's Neural Network Formation Assay for Number of Active Electrodes, Shafer Lab (AID 2284040).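 Also: potency for loss of active electrodes versus DMSO so lower counts are hits.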 The procedure, abridged:
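Primary rat cortical neurons on 16-electrode MEA wells, exposed from day 0 through day 12 with compound renewed at DIV 5 and 9 feeds. Active electrodes (mean firing ≥5 spikes/min) counted at DIV 5, 7, 9, 12; trapezoidal AUC across days, loss-of-signal versus DMSO.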

Assay [10] can be described thus: CCTE_Shafer_MEA_dev_burst_rate: CCTE's Neural Network Formation Assay for Burst Rate, Shafer Lab (AID 2284042; active = hit-call score of the fitted dose curve at least 0.9, where 1 is the maximum; inactive = score below 0.9;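 also: potency for loss of burst rate below DMSO control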). The procedure, abridged: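 Developmental network assay measuring how 12-day exposure of rat cortical neuron cultures alters bursting on extracellular MEA recordings. Values are AUC of well-mean burst rate across four recording days, relative to DMSO vehicle.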

Assay [11] can be described thus: CCTE_Shafer_MEA_dev_bursting_electrodes_number: CCTE's Neural Network Formation Assay for Number of Bursting Electrodes, Shafer Lab (AID 2284043).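 Also: potency is for loss of bursting electrodes relative to DMSO.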 The gist of the method: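 Primary rat cortical neurons plated on 16-electrode MEA wells, exposed from day 0 with compound renewed at DIV 5 and 9. Electrodes bursting ≥1 burst per 2 min counted on days 5, 7, 9 and 12; trapezoidal AUC across days, fitted for loss versus DMSO.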

Assay [12] in a line: CCTE_Shafer_MEA_dev_per_burst_interspike_interval: CCTE's Neural Network Formation Assay for Burst Interspike Interval, Shafer Lab (AID 2284044; active = hit-call score of the fitted dose curve at least 0.9, where 1 is the maximum; inactive = score below 0.9;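 also: mean spike spacing inside bursts as AUC over recordings on days 5 7 9 12; potency for a decrease of within-burst interspike interval below DMSO level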). The gist of the method:
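Neurons from rat cortex plated onto PEI-coated MEA wells with laminin […] at 1.5 x 10^5 cells/well, then treated from day 0. Media and compound fully replaced on DIV 5 and 9. Extracellular spontaneous firing recorded four times; interspike interval per burst summarised as AUC.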

Assay [13] is described as follows: CCTE_Shafer_MEA_dev_burst_duration_mean: CCTE's Neural Network Formation Assay for Mean Burst Duration, Shafer Lab (AID 2284045; active = hit-call score of the fitted dose curve at least 0.9, where 1 is the maximum; inactive = score below 0.9;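 also: curve fitted for loss meaning shorter burst duration than DMSO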). The procedure, abridged:
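Primary rat cortical neurons on 48-well 16-electrode MEA plates, exposed from day 0 with renewal at DIV 5 and 9; spontaneous activity recorded on days 5, 7, 9, 12. Well-mean burst duration across bursting electrodes, collapsed as trapezoidal AUC; DMSO baseline.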

Assay [14] is described as follows: CCTE_Shafer_MEA_dev_interburst_interval_mean: CCTE's Neural Network Formation Assay for Mean Interburst Interval, Shafer Lab (AID 2284046; active = hit-call score of the fitted dose curve at least 0.9, where 1 is the maximum; inactive = score below 0.9;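 also: well-mean interburst interval of bursting electrodes as AUC over four recording days; curve fitted for decrease in interburst interval relative to DMSO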). The gist of the method:
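Network formation assay in primary rat cortical cultures, exposed from DIV 0 to 12. Mean interburst interval per well, integrated as AUC over four recordings.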

A short description of assay [15]: CCTE_Shafer_MEA_dev_inter_network_spike_interval_mean: CCTE's Neural Network Formation Assay for Mean Inter-network Spike Interval, Shafer Lab (AID 2284047; active = hit-call score of the fitted dose curve at least 0.9, where 1 is the maximum; inactive = score below 0.9;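 also: potency for a decrease in mean inter-network spike interval below DMSO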). The gist of the method:
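Compound was given at plating to primary rat cortical neurons and renewed with full medium changes on DIV 5 and 9. Extracellular activity was recorded on days 5, 7, 9, 12; AUC values were fitted for loss relative to DMSO control.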

A short description of assay [16]: CCTE_Shafer_MEA_dev_network_spike_number: CCTE's Neural Network Formation Assay for Number of Network Spikes, Shafer Lab (AID 2284048; active = hit-call score of the fitted dose curve at least 0.9, where 1 is the maximum; inactive = score below 0.9;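 also: fit as a loss of signal meaning fewer network spikes than DMSO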). The gist of the method:
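Primary rat cortical neurons on PEI/laminin 48-well MEA plates, dosed from plating day 0 for 12 days, renewed at DIV 5 and 9. Network spike counts recorded DIV 5, 7, 9, 12, collapsed as trapezoidal AUC; DMSO baseline.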

Assay [17] can be described thus: CCTE_Shafer_MEA_dev_network_spike_peak: CCTE's Neural Network Formation Assay for Mean Number of Electrodes in Network Spike, Shafer Lab (AID 2284049; active = hit-call score of the fitted dose curve at least 0.9, where 1 is the maximum; inactive = score below 0.9;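 also: fitted for loss of signal meaning fewer electrodes in network spikes than DMSO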). The procedure, abridged:
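Network-spike peak electrode count from recordings on days 5, 7, 9 and 12 was combined as trapezoidal area under the curve. Rat cortical cultures were treated continuously from plating, with compound renewed at each feed (DIV 5, 9); fits versus DMSO.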

A short description of assay [18]: CCTE_Shafer_MEA_dev_spike_duration_mean: CCTE's Neural Network Formation Assay for Mean Spike Duration, Shafer Lab (AID 2284051; active = hit-call score of the fitted dose curve at least 0.9, where 1 is the maximum; inactive = score below 0.9;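 also: mean network spike duration pooled as area under curve over DIV 5 to 12 recordings; potency for a decrease in mean network spike duration versus DMSO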). The gist of the method: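 With DMSO as baseline, loss of mean network spike duration was scored from extracellular recordings of rat cortical neurons on MEA plates. Exposure spanned plating to DIV 12; the four recording days were collapsed into one AUC value.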

A short description of assay [19]: CCTE_Shafer_MEA_dev_network_spike_duration_std: CCTE's Neural Network Formation Assay for Standard Deviation of Network Spike Duration, Shafer Lab (AID 2284052; active = hit-call score of the fitted dose curve at least 0.9, where 1 is the maximum; inactive = score below 0.9;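 also: area under curve of spike duration SD across recording days 5 to 12; hits are decreases in network spike duration SD versus DMSO vehicle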). The procedure, abridged:
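Developing networks of rat cortical neurons were exposed over twelve days in vitro on 48-well MEA plates. Trapezoidal AUC of recordings (DIV 5–12) was analysed for signal loss relative to DMSO vehicle.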

A short description of assay [20]: CCTE_Shafer_MEA_dev_per_network_spike_spike_number_mean: CCTE's Neural Network Formation Assay for Mean Number of Spikes in a Network Spike, Shafer Lab (AID 2284053; active = hit-call score of the fitted dose curve at least 0.9, where 1 is the maximum; inactive = score below 0.9;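 also: fitted as decrease in spikes per network spike relative to DMSO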). The procedure, abridged:
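First, rat cortical cells (1.5 x 10^5/well) were seeded onto MEA wells; second, dosing began at plating and was refreshed on DIV 5 and 9; finally, network-spike spike counts across DIV 5–12 were summarized as AUC.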

Assay [21] is described as follows: CCTE_Shafer_MEA_dev_per_network_spike_spike_percent: CCTE's Neural Network Formation Assay for Percent of Spikes in a Network Spike, Shafer Lab (AID 2284054; active = hit-call score of the fitted dose curve at least 0.9, where 1 is the maximum; inactive = score below 0.9). The procedure, abridged: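 Rat primary cortical neurons were grown on 48-well MEA plates (16 electrodes/well), exposed from plating day 0 through day 12, with treatment renewed on DIV 5 and 9. Percent of spikes within 0.05 s network-spike peaks was measured, summarised as AUC across days 5, 7, 9, 12.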

Assay [22] can be described thus: CCTE_Shafer_MEA_dev_LDH: CCTE's Lactate Dehydrogenase Assay for Cytotoxicity in the Neural Network Formation Assay, Shafer Lab (AID 2284068).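 Also: exposure for twelve days from plating with re-dosing on DIV 5 and 9.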 The procedure, abridged:
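Developing rat cortical networks on MEA plates are exposed to compound for 12 days from plating. LDH activity is measured spectrophotometrically, with DMSO as baseline.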

Assay [23] can be described thus: TOX21_p53_BLA_p2_viability: Viability Assessment in the Tox21 HCT-116 p53 Agonism Beta-lactamase Assay, Phase 2 (AID 2283591).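 Also: compound exposure lasted 16 h at 37 °C; actives lower the ATP signal meaning cytotoxicity.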 The gist of the method:
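HCT116 p53-bla cells, 4000/well, dosed after 5 h plating (217-fold dilution of DMSO stocks) and incubated 16 h at 37C. Viability taken as cellular ATP by CellTiter-Glo luminescence after 30 min RT; signal loss marks cytotoxicity.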

Assay [24] has as its target Cellular tumor antigen p53 (Homo sapiens) (UniProt P04637). The assay can be described thus: TOX21_p53_BLA_p4_ratio: Tox21 HCT-116 p53 Agonism Beta-lactamase Assay, Ratio, Phase 4 (AID 2283601). The procedure, abridged:
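HCT-116 p53 beta-lactamase reporter cells (4000/well) preincubated 5 h, then compound (217-fold dilution of DMSO stock) for 16 h at 37C. CCF4-AM substrate added 2 h at room temperature; 460/530 nm emission ratio fitted upward versus DMSO.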

Chain of Cellular tumor antigen p53 (Homo sapiens) (P04637 whole entry, looked up): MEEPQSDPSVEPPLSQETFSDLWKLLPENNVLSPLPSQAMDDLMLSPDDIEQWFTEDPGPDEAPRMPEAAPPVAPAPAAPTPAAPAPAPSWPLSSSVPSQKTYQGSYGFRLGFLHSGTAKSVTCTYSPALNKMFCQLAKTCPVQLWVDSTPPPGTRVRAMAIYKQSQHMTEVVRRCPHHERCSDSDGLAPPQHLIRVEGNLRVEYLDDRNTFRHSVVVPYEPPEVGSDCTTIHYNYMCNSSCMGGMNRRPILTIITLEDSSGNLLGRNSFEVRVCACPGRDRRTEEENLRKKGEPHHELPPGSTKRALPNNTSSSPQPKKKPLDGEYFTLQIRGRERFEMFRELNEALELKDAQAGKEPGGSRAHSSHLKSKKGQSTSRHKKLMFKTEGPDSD

As for `COc1ccc2cc3[n+](cc2c1OC)CCc1cc2c(cc1-3)OCO2`, the AC50 was 4580 nM (active) in assay [1]; 41200 nM (active) in assay [2]; 28500 nM (active) in [4]; 66700 nM (active) in assay [5]; 106 nM (active) in [7]; 145 nM (active) in [8]. Also, the AC50 in [9] was 161 nM (active); in assay [10] it was 92.8 nM (active); in assay [11], 130 nM (active); in [12] it was 381 nM (active); in assay [13], 291 nM (active); in [14] it was 287 nM (active). Also, the AC50 is 236 nM (active) in assay [15]; 79.8 nM (active) in assay [16]; 156 nM (active) in assay [17]; 130 nM (active) in [18]; 97.4 nM (active) in [19]; 109 nM (active) in assay [20]. The AC50 in assay [21] is 117 nM (active); in [22] it was 88.1 nM (active). The result in assay [1], in assay [2], in assay [3], in [4], in [5] and in assay [6] was inactive.
In the case of `COC(=O)C[C@](O)(CCCC(C)(C)O)C(=O)O[C@@H]1C(OC)=CC23CCCN2CCc2cc4c(cc2[C@H]13)OCO4` (some centres undefined), the AC50 is 20.2 nM (active) in assay [1]; 45.4 nM (active) and 43.1 nM (active) in [3]; 14 nM (active) in assay [4]; 37.9 nM (active) in assay [5]. Moreover, the outcome in assay [1], in [2], in [5] and in assay [6] was inactive.
With `C[Si](C)(C)Cl`, the result in [23] and in assay [24] was inactive.
As for `COc1cc2c(cc1O)CCN[C@]21CS[C@@H]2c3c(OC(C)=O)c(C)c4c(c3[C@H](COC1=O)N1[C@@H]2[C@H]2c3c(cc(C)c(OC)c3O)C[C@@H]([C@@H]1O)N2C)OCO4`, in assay [1], the AC50 is 1.74 nM (active) and the outcome was inactive.
For the compound `c1ccsc1`, in assay [1], the result was inactive.
For `CC[C@H](C)[C@H](NC(=O)[C@H](Cc1ccccc1)NC(=O)[C@H](C)NC(=O)[C@H](CC(=O)O)NC(=O)[C@H](CCCCN)NC(=O)[C@H](CO)NC(=O)[C@@H]1CCCN1C(=O)[C@@H]1CCC(=O)N1)C(=O)NCC(=O)N[C@@H](CC(C)C)C(=O)N[C@@H](CCSC)C(N)=O` ([pGlu]PSKDAFIGLM-NH2), the compound was classed as inactive in assay [23], in assay [5], in [6] and in assay [24].
As for `NS(=O)(=O)c1cc(C(=O)O)cc(N2CCCC2)c1Oc1ccccc1`, the compound was classed as inactive in assay [23], in [6] and in [24].
For `CSc1ccc(C(=O)c2[nH]c(=O)[nH]c2C)cc1`, the outcome in assay [23], in assay [5], in [6] and in assay [24] was inactive.
Take `CC1=C(C/C=C(\C)CCC[C@H](C)CCC[C@H](C)CCCC(C)C)C(=O)c2ccccc2C1=O`: the compound was classed as inactive in assay [23] and in assay [24].
In the case of `C[C@@H](CN(C)C)CN1c2ccccc2Sc2ccccc21`, the compound was called inactive in [23], in assay [5] and in [24].
As for `CC(=O)Nc1ccc(OC(C)=O)cc1`, the compound was classed as inactive in assay [23], in [5], in [6] and in assay [24].

By AC50 is commonly meant the concentration giving half of the maximal activity seen.
